Drawing on PubChem BioAssay, this text covers viability and differential viability (reversal) for 39 compounds.

Activity calls are given as the source filed them.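 How the source made its calls, unless noted: active means viability loss from added drug above about 55%, and viability with drug at most 40%, in both replicates (limit read from the data, passing the limit was not always enough); inconclusive means both conditions met in only one replicate; inactive means neither replicate meets both conditions.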

The first assay in a line: growth inhibitors of H69AR lung tumor, primary screen, human, duplicate replicates (AID 580;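 active means viability at or under a set limit in both replicates, limit being median viability minus 3 SD, cut at about 48% in these data, passing the limit was not always enough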;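 further: 100% = mean luminescence of untreated wells and 0% = no signal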). The settings on record: H69AR lung tumor cells viability, ATP luminescence, 72 h; at 10 µM; stronger effect = lower value.
On to `O=C(Cn1ncc2c(=O)oc3ccccc3c21)Nc1nc2ccccc2s1`, for which the viability is 102% (inactive). The same measure, in the same setting: to `COCc1nnc(NS(=O)(=O)c2ccc(Br)cc2)s1` belongs 91.3% (inactive); to `COc1ccc(S(=O)(=O)NCc2ccc(C(=O)O)cc2)cc1`, 95.8% (inactive). `Cc1ccc(S(=O)(=O)CC2CSc3nnc(C)c(=O)n32)cc1` (stereo unspecified): the viability is 88% (inactive). Still for that read-out and setting: as for `Cc1occc1C(=O)Nc1cccnc1`, the figure is 97.7% (inactive); as for `CN(C1CCCCC1)S(=O)(=O)c1ccc(S(=O)(=O)N2CCCC2)cc1`, 78.5% (inactive). On the same count and under the same terms, to `Cn1cccc1Cc1nnc(SCC(=O)Nc2ccccc2F)n1CCc1ccccc1` belongs 83.7% (inactive); to `COc1ccc(C(=O)CSc2nc(C)cc(=O)[nH]2)cc1`, 101% (inactive).

Take `CCCCCC1CC(CC#CCN2CCOCC2)C(=O)O1` (stereo unspecified): the viability was 93.8% (inactive).

With `O=C(COc1ccccc1)Nc1ccccc1N1CCN(c2ccccc2)CC1`, the viability is 84.2% (inactive). The same measure, in the same setting: as for `Brc1ccc(C2=Nn3c(nnc3-c3ccncc3)SC2)cc1`, the figure is 77.1% (inactive); as for `Cc1nc2sc3c(c2c(=O)o1)CCC3`, 88.1% (inactive). Same read-out and setting: to `Cc1ccc(S(=O)(=O)Cn2nnnc2CN(Cc2ccco2)Cc2cccs2)cc1` belongs 80.6% (inactive); to `CC(=O)NCc1ccc(C(=O)CSc2nnc(-c3ccncc3)n2Cc2ccccc2)o1`, 97.1% (inactive). Same read-out and setting: to `CCOC(=O)c1ccc(Oc2nc(NC)nc(OC)n2)cc1` belongs 104% (inactive). Regarding `O=P(O)(O)C(O)C(F)(F)C(F)(F)C(F)(F)C(F)F` (stereo unspecified), the viability is 92.5% (inactive).

In the case of `COc1ccc(C)cc1NC(=O)CN1CCN(S(=O)(=O)c2ccc(Cl)cc2)CC1`, the viability was 82.6% (inactive). Same read-out and setting: as for `COc1ccc(OC)c2[nH]c(=O)c(CCNC(=O)CC(C)C)cc12`, the figure is 100% (inactive); as for `O=S(=O)(Cc1ccccc1)N1CCN(Cc2ccccc2)CC1`, 95.5% (inactive); as for `COC(=O)C1C(=O)C2=C(CC1C)NC(=O)CC2c1ccccc1` (stereo unspecified), 103% (inactive). The same measure, in the same setting: as for `CC(C)CCNC(=O)C(c1ccco1)N(CC1CCCO1)C(=O)Cn1nnc2ccccc21` (stereo unspecified), the figure is 94.4% (inactive); as for `CC(C)COc1ccc(-c2nnn(CC(=O)N3CCCC3)n2)cc1`, 104% (inactive).

Another assay is described as follows: reversal of MRP1-mediated doxorubicin resistance, pilot screen, H69AR cells, doxorubicin co-treatment (AID 601). The settings on record: H69AR cells + 2 uM doxorubicin, CellTiter-Glo, 72 h; at 10 µM; stronger effect = higher value.
Regarding `Cc1cc(C)cc(-n2ccnc2SCC(=O)Nc2ccc3c(c2)OCCO3)c1`, the differential viability (reversal) was 8.09% (inactive). On the same count and under the same terms, to `CC(C)CNC(=O)c1ccccc1NC(=O)CN(c1ccc2c(c1)OCCO2)S(C)(=O)=O` belongs 1.55% (inactive); to `N#Cc1cnn(Cc2ccc(Cl)cc2)c1N`, 10.4% (inactive).

Regarding `Cc1cc(C)c2cc(CN(CC3CCCO3)C(=O)NC3CCCCC3)c(=O)[nH]c2c1` (stereo unspecified), the differential viability (reversal) was -2.42% (inactive).

With `Cc1cc2c(cc(C(=O)OCC(=O)NCc3cccs3)n2C(C)C)o1`, the differential viability (reversal) was -30.4% (inactive). Still for that read-out and setting: to `CCCOc1ccccc1NC(=O)c1ccc(N)cc1` belongs 7.58% (inactive); to `COC(=O)/C=c1\sc2ncnn2c1=O`, -3.79% (inactive); to `COc1cccc(CN=CC2=C(O)CC(C)(C)CC2=O)c1OC`, -0.91% (inactive). Same read-out and setting: to `CC(=O)Nc1ccc(NC(=O)C(C)Oc2ccccc2F)cc1` (stereo unspecified) belongs 18.8% (inactive). The same measure, in the same setting: to `Cc1nnc(NC(=O)CSc2nnc(-c3ccc(S(=O)(=O)N4CCCC4)cc3)n2C)s1` belongs 6.45% (inactive); to `CCn1ncc(C2=NOC(C(=O)Nc3ccc4c(c3)OCO4)C2)c1C` (stereo unspecified), 0.945% (inactive); to `COC(=O)C1=CN(C)C=C(C(=O)OC)C1c1ccc(O)c(OC)c1`, 6.83% (inactive). In the case of `COc1ccccc1-c1nc(SCc2ccccn2)n[nH]1`, the differential viability (reversal) was 5.32% (inactive). On the same count and under the same terms, to `CCOC(=O)Cn1c(CN2CCOCC2)nc2c1c(=O)[nH]c(=O)n2C` belongs 0.165% (inactive).

As to `O=C(O)c1ccc2noc(-c3ccccc3)c2c1`, the differential viability (reversal) was 5.36% (inactive). On to `O=S(CC(O)COCc1ccc(Cl)cc1)c1ccccn1` (stereo unspecified), for which the differential viability (reversal) is 1.46% (inactive).

In the case of `CCn1c(CCNC(=O)c2cccs2)nnc1SCC(=O)c1ccc(OC)cc1`, the differential viability (reversal) was -5.32% (inactive). Still for that read-out and setting: to `O=C(Cn1ncc2c(=O)oc3ccccc3c21)Nc1nc2ccccc2s1` belongs 7.33% (inactive). On the same count and under the same terms, to `COCc1nnc(NS(=O)(=O)c2ccc(Br)cc2)s1` belongs -4.46% (inactive); to `COc1ccc(S(=O)(=O)NCc2ccc(C(=O)O)cc2)cc1`, -10.6% (inactive). Consider `Cc1ccc(S(=O)(=O)CC2CSc3nnc(C)c(=O)n32)cc1` (stereo unspecified), for which the differential viability (reversal) was 2.67% (inactive). The same measure, in the same setting: as for `Cc1occc1C(=O)Nc1cccnc1`, the figure is 3.58% (inactive); as for `CN(C1CCCCC1)S(=O)(=O)c1ccc(S(=O)(=O)N2CCCC2)cc1`, -19.2% (inactive).

`Cn1cccc1Cc1nnc(SCC(=O)Nc2ccccc2F)n1CCc1ccccc1`: the differential viability (reversal) is 1.68% (inactive). Still for that read-out and setting: to `COc1ccc(C(=O)CSc2nc(C)cc(=O)[nH]2)cc1` belongs 10% (inactive); to `CCCCCC1CC(CC#CCN2CCOCC2)C(=O)O1` (stereo unspecified), 1.16% (inactive). Same read-out and setting: to `O=C(COc1ccccc1)Nc1ccccc1N1CCN(c2ccccc2)CC1` belongs 1.58% (inactive); to `Brc1ccc(C2=Nn3c(nnc3-c3ccncc3)SC2)cc1`, -14.3% (inactive); to `Cc1nc2sc3c(c2c(=O)o1)CCC3`, -14.3% (inactive). With `Cc1ccc(S(=O)(=O)Cn2nnnc2CN(Cc2ccco2)Cc2cccs2)cc1`, the differential viability (reversal) was 4.66% (inactive).

Consider `CC(=O)NCc1ccc(C(=O)CSc2nnc(-c3ccncc3)n2Cc2ccccc2)o1`, for which the differential viability (reversal) is 9.33% (inactive). On the same count and under the same terms, to `CCOC(=O)c1ccc(Oc2nc(NC)nc(OC)n2)cc1` belongs 5.53% (inactive). On the same count and under the same terms, to `O=P(O)(O)C(O)C(F)(F)C(F)(F)C(F)(F)C(F)F` (stereo unspecified) belongs -5.62% (inactive). The same measure, in the same setting: to `COc1ccc(C)cc1NC(=O)CN1CCN(S(=O)(=O)c2ccc(Cl)cc2)CC1` belongs 25.3% (inactive); to `COc1ccc(OC)c2[nH]c(=O)c(CCNC(=O)CC(C)C)cc12`, 4.93% (inactive); to `O=S(=O)(Cc1ccccc1)N1CCN(Cc2ccccc2)CC1`, 15.5% (inactive). In the case of `COC(=O)C1C(=O)C2=C(CC1C)NC(=O)CC2c1ccccc1` (stereo unspecified), the differential viability (reversal) is 15.2% (inactive). Still for that read-out and setting: as for `CC(C)CCNC(=O)C(c1ccco1)N(CC1CCCO1)C(=O)Cn1nnc2ccccc21` (stereo unspecified), the figure is 1.64% (inactive). Same read-out and setting: to `CC(C)COc1ccc(-c2nnn(CC(=O)N3CCCC3)n2)cc1` belongs 14.9% (inactive).

The viability is a read-out of living cells in per cent, often relative to untreated cells.
